Results from PubChem BioAssay (EPA / NIEHS).
More than one record can exist for a structure, and the calls need not agree. Active and inactive are the calls of the source. How the source made its calls: active means hit-call score of the fitted dose curve at least 0.9, where 1 is the maximum; inactive means score below 0.9.

Experiments:
[1] = read-out: Interleukin-1 alpha (IL1a), IL1A (gene 3552); assay: BSK_KF3CT_IL1a: BioMAP Diversity Plus: KF3CT Assay for Interleukin-1 alpha (IL1a) Biomarker Activity (AID 2283070); details: primary human keratinocytes with fibroblasts; actives raise or lower the signal
How it was run: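 Human keratinocyte plus foreskin fibroblast primary co-culture, sampled 24 h after chemical dosing. IL-1a measured by ELISA; responses fitted bidirectionally against DMSO baseline (negative control), so gain or loss of signal both count.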

[2] = read-out: TIMP metallopeptidase inhibitor 2 (TIMP2), TIMP2 (gene 7077); assay: BSK_KF3CT_TIMP2: BioMAP Diversity Plus: KF3CT Assay for TIMP metallopeptidase inhibitor 2 (TIMP2) Biomarker Activity (AID 2283071); details: primary human keratinocytes with fibroblasts; actives raise or lower the signal
How it was run: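 Keratinocyte–fibroblast co-culture, 24 h exposure; TIMP-2 ELISA, DMSO-normalised bidirectional fit. Parallel SRB (0.1%, TCA-fixed, 560 nm) total-protein staining gauges cytotoxicity.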

[3] = read-out: Transforming growth factor beta 1 (TGFb1), TGFB1 (gene 7040); assay: BSK_KF3CT_TGFb1: BioMAP Diversity Plus: KF3CT Assay for Transforming growth factor beta 1 (TGFb1) Biomarker Activity (AID 2283072); details: primary human keratinocytes with fibroblasts; actives raise or lower the signal
How it was run: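 Signal changes in either direction, relative to DMSO, define activity here. TGF-b1 is read by ELISA from a human keratinocyte-fibroblast co-culture 24 h post-dose.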

[4] = read-out: C-C motif chemokine 2 (Homo sapiens) (UniProt P13500); assay: BSK_KF3CT_MCP1: BioMAP Diversity Plus: KF3CT Assay for Monocyte Chemoattractant Protein 1 (MCP1/CCL2) Biomarker Activity (AID 2283073); details: primary human keratinocytes with fibroblasts; actives raise or lower the signal
How it was run: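 Human keratinocyte–foreskin fibroblast co-culture; MCP-1 measured by ELISA 24 h after dosing. Bidirectional fit vs DMSO; cytotoxicity tracked by SRB total protein in parallel cultures.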

[5] = read-out: Matrix Metallopeptidase 9 (MMP9), MMP9 (gene 4318); assay: BSK_KF3CT_MMP9: BioMAP Diversity Plus: KF3CT Assay for Matrix Metallopeptidase 9 (MMP9) Biomarker Activity (AID 2283074); details: primary human keratinocytes with fibroblasts; actives raise or lower the signal
How it was run: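 Keratinocyte plus foreskin fibroblast human primary skin co-culture was dosed with chemical and MMP-9 was quantified by ELISA 24 h later. Bidirectional curve fitting used DMSO as negative control and activity baseline.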

[6] = read-out: urokinase plasminogen activator (uPA), PLAU (gene 5328); assay: BSK_KF3CT_uPA: BioMAP Diversity Plus: KF3CT Assay for urokinase plasminogen activator (uPA) Biomarker Activity (AID 2283075); details: primary human keratinocytes with fibroblasts; actives raise or lower the signal
How it was run: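 Human keratinocyte plus foreskin fibroblast primary co-culture exposed to chemical for 24 h. uPA levels were quantified by ELISA, and activity was fitted bidirectionally against a DMSO negative-control baseline.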

[7] = read-out: CD40, CD40 (gene 958); assay: BSK_LPS_CD40: BioMAP Diversity Plus: LPS Assay for CD40 Biomarker Activity (AID 2283076); details: primary human HUVEC with PBMC; actives raise or lower the signal
How it was run: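 HUVEC plus PBMC co-culture stimulated with LPS; CD40 quantified by ELISA 24 h after compound dosing. Fitting was bidirectional relative to DMSO. SRB staining of parallel cultures flagged overt cytotoxicity.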

[8] = read-out: E-selectin (Homo sapiens) (UniProt P16581); assay: BSK_LPS_Eselectin: BioMAP Diversity Plus: LPS Assay for Eselectin Biomarker Activity (AID 2283077); details: primary human HUVEC with PBMC; actives raise or lower the signal
How it was run: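 Human umbilical vein endothelial cells co-cultured with PBMC under LPS stimulation; cell-surface E-selectin measured by ELISA 24 h after dosing. Change in either direction versus DMSO, with SRB total-protein staining in parallel cultures for cytotoxicity.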

[9] = read-out: Interleukin-8 (IL8), CXCL8 (gene 3576); assay: BSK_LPS_IL8: BioMAP Diversity Plus: LPS Assay for Interleukin-8 (IL8) Biomarker Activity (AID 2283078); details: primary human HUVEC with PBMC; actives raise or lower the signal
How it was run: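 Human umbilical vein endothelial cells co-cultured with PBMC, LPS-stimulated, exposed to compound for 24 h. IL-8 quantified by ELISA; fitted in both directions against DMSO, with SRB total-protein staining of parallel cultures for cytotoxicity.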

[10] = BSK_LPS_SRB: Viability Assessment in the BioMAP Diversity Plus: LPS Assay (AID 2283079); details: primary human HUVEC with PBMC;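 further: total protein by sulforhodamine B absorbance as a cytotoxicity measure; measured one day after compound addition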
How it was run: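 Co-culture of human umbilical vein endothelial cells and PBMC, read 24 h after dosing. Total protein by 0.1% SRB staining after 10% TCA fixation, absorbance at 560 nm; bidirectional fit against DMSO.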

[11] = read-out: Interleukin-1 alpha (IL1a), IL1A (gene 3552); assay: BSK_LPS_IL1a: BioMAP Diversity Plus: LPS Assay for Interleukin-1 alpha (IL1a) Biomarker Activity (AID 2283080); details: primary human HUVEC with PBMC; actives raise or lower the signal
How it was run: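 Human umbilical vein endothelial cells co-cultured with PBMC and stimulated with LPS; IL-1a measured by ELISA 24 h after dosing. Bidirectional fitting against DMSO; cytotoxicity checked by SRB staining in parallel cultures.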

[12] = read-out: Monocyte Chemoattractant Protein-1 (MCP1), CCL2 (gene 6347); assay: BSK_LPS_MCP1: BioMAP Diversity Plus: LPS Assay for Monocyte Chemoattractant Protein-1 (MCP1) Biomarker Activity (AID 2283081); details: primary human HUVEC with PBMC; actives raise or lower the signal
How it was run: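 Human umbilical vein endothelial cells co-cultured with PBMC, LPS-stimulated; secreted MCP-1 measured by ELISA 24 h after compound addition. Bidirectional curve fitting against DMSO baseline; SRB total-protein staining in parallel cultures for cytotoxicity.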

[13] = BSK_LPS_PGE2: BioMAP Diversity Plus: LPS Assay for Prostaglandin E2 (PGE2) Biomarker Activity (AID 2283082); details: primary human HUVEC with PBMC; actives raise or lower the signal
How it was run: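 Endpoint derived from bidirectional curve fitting versus DMSO of ELISA-measured PGE2 in LPS-stimulated human primary vascular co-culture (HUVEC with PBMC) harvested at 24 h.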

[14] = read-out: Macrophage colony-stimulating factor (MCSF), CSF1 (gene 1435); assay: BSK_LPS_MCSF: BioMAP Diversity Plus: LPS Assay for Macrophage colony-stimulating factor (MCSF) Biomarker Activity (AID 2283083); details: primary human HUVEC with PBMC; actives raise or lower the signal
How it was run: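 HUVEC–PBMC co-culture, M-CSF measured by ELISA 24 h after chemical dosing. Fitted in both directions relative to DMSO as negative control; overt cytotoxicity assessed by SRB total-protein staining in parallel cultures.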

[15] = read-out: Tissue Factor, F3 (gene 2152); assay: BSK_LPS_TissueFactor: BioMAP Diversity Plus: LPS Assay for Tissue Factor Biomarker Activity (AID 2283084); details: primary human HUVEC with PBMC; actives raise or lower the signal
How it was run: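 Human umbilical vein endothelial cells co-cultured with PBMC were dosed with compound. Cell-surface CD142 was measured by ELISA 24 h later. Activity was fitted bidirectionally against DMSO, with SRB total-protein staining in parallel cultures for cytotoxicity.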

[16] = read-out: Tumor necrosis factor (Homo sapiens) (UniProt P01375); assay: BSK_LPS_TNFa: BioMAP Diversity Plus: LPS Assay for Tumour Necrosis Factor alpha (TNFa) Biomarker Activity (AID 2283085); details: primary human HUVEC with PBMC; actives raise or lower the signal;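 on AC50: TNFa protein level quantified by ELISA in the co-culture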
How it was run: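 Primary human vascular co-culture of HUVEC and PBMC; TNFa ELISA 24 h after treatment, analysed as increase or decrease relative to DMSO control.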

[17] = read-out: Vascular cell adhesion molecule 1 (VCAM1), VCAM1 (gene 7412); assay: BSK_LPS_VCAM1: BioMAP Diversity Plus: LPS Assay for Vascular cell adhesion molecule 1 (VCAM1) Biomarker Activity (AID 2283086); details: primary human HUVEC with PBMC; actives raise or lower the signal
How it was run: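 Primary human vascular co-culture (umbilical vein endothelium plus PBMC) stimulated with LPS received chemical; 24 h later VCAM-1 was read by ELISA. Overt cytotoxicity was assessed by sulforhodamine B staining of parallel cultures at the same time point.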

[18] = read-out: CD38, CD38 (gene 952); assay: BSK_SAg_CD38: BioMAP Diversity Plus: SAg Assay for CD38 Biomarker Activity (AID 2283087); details: primary human HUVEC with PBMC; actives raise or lower the signal
How it was run: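 Fluorescence ELISA of cell-surface CD38 served as the read-out, with either increase or decrease fitted against DMSO controls. Cells were a human umbilical vein endothelium plus PBMC co-culture under SEB/TSST-1 stimulation, measured 24 h after dosing.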

[19] = read-out: CD40, CD40 (gene 958); assay: BSK_SAg_CD40: BioMAP Diversity Plus: SAg Assay for CD40 Biomarker Activity (AID 2283088); details: primary human HUVEC with PBMC; actives raise or lower the signal
How it was run: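 HUVEC plus PBMC co-culture, superantigen-activated, with CD40 read by ELISA 24 h after dosing. Curves fitted in both directions against DMSO. Overt cytotoxicity checked by parallel SRB total-protein staining.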

[20] = read-out: CD69, CD69 (gene 969); assay: BSK_SAg_CD69: BioMAP Diversity Plus: SAg Assay for CD69 Biomarker Activity (AID 2283089); details: primary human HUVEC with PBMC; actives raise or lower the signal
How it was run: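 Primary human vascular co-culture (umbilical vein endothelium with peripheral blood mononuclear cells) exposed to test chemical for 24 h. CD69 levels quantified by fluorescence ELISA; DMSO served as negative control for bidirectional fitting.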

Measured: AC50

Sequence of Tumor necrosis factor (Homo sapiens) (P01375 whole entry, looked up): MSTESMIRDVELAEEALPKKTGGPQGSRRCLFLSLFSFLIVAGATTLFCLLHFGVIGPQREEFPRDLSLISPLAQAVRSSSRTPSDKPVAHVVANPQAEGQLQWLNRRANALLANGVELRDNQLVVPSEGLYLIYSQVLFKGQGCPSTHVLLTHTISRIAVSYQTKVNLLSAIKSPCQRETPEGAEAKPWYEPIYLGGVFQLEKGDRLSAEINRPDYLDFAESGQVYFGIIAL
Sequence of E-selectin (Homo sapiens) (P16581 whole entry, looked up): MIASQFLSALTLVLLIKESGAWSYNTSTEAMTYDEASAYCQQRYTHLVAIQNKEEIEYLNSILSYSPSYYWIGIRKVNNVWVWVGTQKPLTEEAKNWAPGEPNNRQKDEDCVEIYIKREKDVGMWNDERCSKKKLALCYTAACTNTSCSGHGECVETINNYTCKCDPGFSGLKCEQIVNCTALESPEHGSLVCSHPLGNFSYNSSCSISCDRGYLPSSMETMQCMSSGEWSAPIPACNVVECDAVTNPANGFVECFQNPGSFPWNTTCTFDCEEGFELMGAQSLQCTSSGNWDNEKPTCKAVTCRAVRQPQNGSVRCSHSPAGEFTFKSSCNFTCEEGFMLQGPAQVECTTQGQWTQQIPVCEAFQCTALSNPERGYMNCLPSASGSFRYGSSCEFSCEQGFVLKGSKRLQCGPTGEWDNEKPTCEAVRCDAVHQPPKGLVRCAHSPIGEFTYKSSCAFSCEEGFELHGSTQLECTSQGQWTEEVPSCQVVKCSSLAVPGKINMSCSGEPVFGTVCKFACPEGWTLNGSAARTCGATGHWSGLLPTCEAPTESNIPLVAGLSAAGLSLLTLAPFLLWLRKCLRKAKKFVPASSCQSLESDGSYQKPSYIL

COC(=O)c1cccc(C)c1S(=O)(=O)NC(=O)Nc1nc(OCC(F)(F)F)nc(N(C)C)n1
inactive: all assays above

CCN(Cc1c(F)cccc1Cl)c1c([N+](=O)[O-])cc(C(F)(F)F)cc1[N+](=O)[O-]
active: [1] 8.48 µM | [7] 9.02 µM | [9] 13.6 µM | [10] 14.1 µM | [14] 11.6 µM | [18] 8.9 µM
inactive: all other assays above

CCNc1nc(N)nc(Cl)n1
active: [16] 14.3 µM
inactive: all other assays above

COCCO
inactive: [1] | [2] | [3] | [5] | [6] | [7] | [8] | [9] | [10] | [11] | [12] | [13] | [14] | [15] | [16] | [17] | [18] | [19] | [20]
active: [1] 0.8 µM

c1ccc2[nH]c(-c3cscn3)nc2c1
not listed: [7]
inactive: all other assays above

COC(=O)c1ccc(I)cc1S(=O)(=O)NC(=O)Nc1nc(C)nc(OC)n1
inactive: all assays above
